# Reference: the supplement of paper PMC3545927
# This is one part of the list. The true hit rate is not given.
# B1: HC746 (peptide)
# chain: CACPAGHAVGAGNASASA
# B2: HC433 (peptide)
# chain: CAPLGNWFGCAGNASASA
# B3: FS-890 (peptide)
# chain: CAVKSRLKRLAGNASASA
# B4: FS-1011 (peptide)
# chain: CAHSSRLKRLAGNASASA
# B5: HC1497 (peptide)
# chain: CAIKSLTERLAGNASASA
# B6: HC1816 (peptide)
# chain: CADGMEECSQAGNASASA
# B7: HC1697 (peptide)
# chain: CAMSECSQHLAGNASASA
# B8: HC1740 (peptide)
# chain: CAMEECSCHLAGNASASA
# B9: HC1287 (peptide)
# chain: CALDSFDPLVAGNASASA
# B10: HC1356 (peptide)
# chain: CALEGEPGDPAGNASASA
# B11: FS-1459 (peptide)
# chain: CAKMRRKKRFAGNASASA
# B12: FS-352 (peptide)
# chain: CALNEIKKRFAGNASASA
# B13: FS-1457 (peptide)
# chain: CAGSIRKKRFAGNASASA
# B14: HC578 (peptide)
# chain: CAYKRYISWCAGNASASA
# B15: HC1215 (peptide)
# chain: CANLKCPCQVAGNASASA
# B16: FS-1085 (peptide)
# chain: CASQFRSKRSAGNASASA
# B17: FS-874 (peptide)
# chain: CASSTRSKRSAGNASASA
# B18: FS-564 (peptide)
# chain: CASQQRQYRSAGNASASA
# B19: FS-464 (peptide)
# chain: CAMSTWSKRSAGNASASA
# B20: FS-590 (peptide)
# chain: CAFWVRSKRSAGNASASA
# B21: HC539 (peptide)
# chain: CAASLAGTHGAGNASASA
# B22: HC2471 (peptide)
# chain: CADTPCSAHLAGNASASA
# B23: HC493 (peptide)
# chain: CALLLTTTQWAGNASASA
# B24: HC1924 (peptide)
# chain: CATTPCSGSIAGNASASA
# B25: HC2366 (peptide)
# chain: CAEVPCHMPSAGNASASA
# B26: HC1265 (peptide)
# chain: CAPSLKATCTAGNASASA
# B27: HC1194 (peptide)
# chain: CATGPCTPLPAGNASASA
# B28: HC658 (peptide)
# chain: CADIINGLPVAGNASASA
# B29: HC1735 (peptide)
# chain: CAMEECSHHLAGNASASA
# B30: FS-1626 (peptide)
# chain: CAEKERSKRSAGNASASA
# B31: FS-927 (peptide)
# chain: CAELNRSKRSAGNASASA
# B32: FS-94 (peptide)
# chain: CASSARNKRSAGNASASA
# B33: FS-1568 (peptide)
# chain: CASKERSKRSAGNASASA
# B34: FS-232 (peptide)
# chain: CAELNRSKKDAGNASASA
# B35: HC559 (peptide)
# chain: CALLLLLALPAGNASASA
# B36: HC1851 (peptide)
# chain: CATDPCSGSWAGNASASA
# B37: HC332 (peptide)
# chain: CAAILDMIAGAGNASASA
# B38: HC795 (peptide)
# chain: CASKAHGIDPAGNASASA
# B39: FS-721 (peptide)
# chain: CASKSLSKRSAGNASASA
# B40: HC1850 (peptide)
# chain: CATVPCSGSWAGNASASA
# B41: HC879 (peptide)
# chain: CATDALMTGYAGNASASA
# B42: FS-2972 (peptide)
# chain: CARKRREAESAGNASASA
# B43: FS-2682 (peptide)
# chain: CARHYRPTGYAGNASASA
# B44: FS-2035 (peptide)
# chain: CARKDRRKKGAGNASASA
# B45: HC1349 (peptide)
# chain: CAPPDSDAESAGNASASA
# B46: FS-2348 (peptide)
# chain: CARKRRIVSGAGNASASA
# B47: FS-1959 (peptide)
# chain: CARKRRGTKGAGNASASA
# B48: FS-2975 (peptide)
# chain: CARKRRSIRYAGNASASA
# B49: FS-2565 (peptide)
# chain: CARKRRGTGYAGNASASA
# Target: furin, P09958
# Assay: furin cleavage Z-score vs untreated control; higher = more cleavage, active = 3.5 or more, inactive = 1 or less, 8 variable residues between constant flanks
# Method in brief: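 Furin cleavage was scored on 8-mer peptides joined to a cDNA oligonucleotide and bound to magnetic beads at the N-terminus. Digestion with purified furin (1:10 enzyme:substrate, 0.01 ml, 50 mM HEPES pH 7.5, CaCl2, NaCl) lasted 7.5, 15 or 30 min. Freed DNA was tagged with adapters by PCR, sequenced and counted; the cleavage Z-score is the lowess-adjusted log count versus furin-free reactions, scaled by median absolute deviation.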
# Chain of furin, P09958 (P09958 whole entry): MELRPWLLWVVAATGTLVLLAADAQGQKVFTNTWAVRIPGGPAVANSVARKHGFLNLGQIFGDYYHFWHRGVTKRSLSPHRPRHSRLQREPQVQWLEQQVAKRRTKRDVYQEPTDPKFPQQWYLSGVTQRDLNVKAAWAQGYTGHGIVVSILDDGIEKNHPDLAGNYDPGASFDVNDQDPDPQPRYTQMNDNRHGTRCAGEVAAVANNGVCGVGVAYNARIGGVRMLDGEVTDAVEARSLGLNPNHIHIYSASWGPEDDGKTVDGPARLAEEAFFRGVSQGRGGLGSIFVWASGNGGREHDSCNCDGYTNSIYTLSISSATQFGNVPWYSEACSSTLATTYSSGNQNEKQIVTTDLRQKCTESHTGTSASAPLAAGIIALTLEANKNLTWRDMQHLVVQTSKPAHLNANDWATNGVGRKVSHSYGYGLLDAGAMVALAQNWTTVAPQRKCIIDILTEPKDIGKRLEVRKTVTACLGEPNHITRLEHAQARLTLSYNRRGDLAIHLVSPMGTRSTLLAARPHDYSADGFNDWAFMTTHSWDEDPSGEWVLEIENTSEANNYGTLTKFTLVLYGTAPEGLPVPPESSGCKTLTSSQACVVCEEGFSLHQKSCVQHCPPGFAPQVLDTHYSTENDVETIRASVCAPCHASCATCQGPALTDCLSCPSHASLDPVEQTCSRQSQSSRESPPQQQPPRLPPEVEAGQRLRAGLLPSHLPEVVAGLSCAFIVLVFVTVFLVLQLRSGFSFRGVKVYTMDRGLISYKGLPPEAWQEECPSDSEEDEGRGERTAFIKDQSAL
Sequence,furin cleavage Z-score (7.5 min),furin cleavage Z-score (15 min),furin cleavage Z-score (30 min)
B1,-0.805 (inactive),-1.77 (inactive),0.00889 (inactive)
B2,1.65,0.567 (inactive),1.54
B3,9.42 (active),12 (active),9.55 (active)
B4,6.44 (active),7.96 (active),7.66 (active)
B5,-0.222 (inactive),-0.416 (inactive),-0.246 (inactive)
B6,-0.375 (inactive),0.927 (inactive),0.477 (inactive)
B7,0.222 (inactive),0.351 (inactive),1.22
B8,0.898 (inactive),-0.945 (inactive),0.106 (inactive)
B9,0.861 (inactive),0.184 (inactive),1.88
B10,-0.565 (inactive),0.288 (inactive),0.927 (inactive)
B11,7.33 (active),9.76 (active),8.97 (active)
B12,0.841 (inactive),-1.42 (inactive),-0.561 (inactive)
B13,6.25 (active),7.01 (active),6.64 (active)
B14,0.0156 (inactive),0.474 (inactive),1.13
B15,-0.928 (inactive),-0.942 (inactive),-0.8 (inactive)
B16,9.98 (active),9.45 (active),7.11 (active)
B17,11.9 (active),11.3 (active),10 (active)
B18,2.45,5.55 (active),5.41 (active)
B19,0.45 (inactive),1.32,1.43
B20,9.47 (active),8.07 (active),7.6 (active)
B21,0.00941 (inactive),3.06,1.2
B22,-1.99 (inactive),-1.52 (inactive),-0.796 (inactive)
B23,-0.815 (inactive),-0.0284 (inactive),0.00617 (inactive)
B24,-0.658 (inactive),-0.276 (inactive),-1.61 (inactive)
B25,0.437 (inactive),1.57,0.743 (inactive)

Sequence,furin cleavage Z-score (7.5 min),furin cleavage Z-score (15 min),furin cleavage Z-score (30 min)
B26,0.563 (inactive),1.42,0.215 (inactive)
B27,-0.592 (inactive),-0.46 (inactive),0.602 (inactive)
B28,-0.191 (inactive),-0.925 (inactive),-0.966 (inactive)
B29,0.695 (inactive),-0.107 (inactive),-0.123 (inactive)
B30,9.14 (active),7.38 (active),7.92 (active)
B31,10.6 (active),9.86 (active),8.24 (active)
B32,11.8 (active),11.6 (active),8.13 (active)
B33,12.6 (active),10.6 (active),9.24 (active)
B34,0.785 (inactive),0.28 (inactive),0.715 (inactive)
B35,-0.496 (inactive),-0.0246 (inactive),-1.1 (inactive)
B36,-1.13 (inactive),-1.19 (inactive),-1.08 (inactive)
B37,0.577 (inactive),0.516 (inactive),-0.84 (inactive)
B38,-1.17 (inactive),-1.03 (inactive),1.13
B39,8.05 (active),10.1 (active),6.73 (active)
B40,-0.242 (inactive),-1.82 (inactive),-1.24 (inactive)
B41,0.343 (inactive),0.0305 (inactive),0.976 (inactive)
B42,12 (active),12.2 (active),8.7 (active)
B43,-1.08 (inactive),-0.433 (inactive),-0.26 (inactive)
B44,0.369 (inactive),0.879 (inactive),1.04
B45,-1.81 (inactive),-1.84 (inactive),-0.313 (inactive)
B46,-0.706 (inactive),0.0646 (inactive),-1.35 (inactive)
B47,8.4 (active),9.53 (active),8.24 (active)
B48,8.7 (active),10.2 (active),9.27 (active)
B49,9.5 (active),11.3 (active),9.57 (active)
